Test results taken from PubChem BioAssay (Tox21).
Where “and” joins values, the source holds several entries; their conditions need not be identical. Equal values may be shown once. Values without a mark were called inactive. Records with an inconclusive call do not appear. A call without a number means that no potency is given here. Calls of active or inactive are those of the source. Unless noted, calls follow the shape of the dose curve; as a rule, active = well fitted inhibition curve with a large enough effect in the repeat runs; inconclusive = weak or mixed curves; inactive = no such curve, though single readings can be large or run the other way.

The compounds below were run against Acetylcholinesterase (Homo sapiens) (UniProt P22303) (assay: Acetylcholinesterase (AChE) small molecule antagonists: enzyme-based qHTS assay with human liver microsomes (AID 1347399; calls by dose curve; also: nearly all actives have a fitted effect of over 60% in size)). Details: Potency: qHTS inhibition; series mostly up to 115 µM.
Summary of the method: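 Recombinant human AChE (50 mU/mL in the enzyme mix) and human liver microsomes (0.25 mg/mL final) were preincubated with compound and NADPH (0.25 mg/mL final) for 30 min at 37 C. Acetylthiocholine/DTNB was then added; thiocholine was read colorimetrically after 10 min at room temperature.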

Sequence of Acetylcholinesterase (Homo sapiens) (P22303 whole entry, looked up): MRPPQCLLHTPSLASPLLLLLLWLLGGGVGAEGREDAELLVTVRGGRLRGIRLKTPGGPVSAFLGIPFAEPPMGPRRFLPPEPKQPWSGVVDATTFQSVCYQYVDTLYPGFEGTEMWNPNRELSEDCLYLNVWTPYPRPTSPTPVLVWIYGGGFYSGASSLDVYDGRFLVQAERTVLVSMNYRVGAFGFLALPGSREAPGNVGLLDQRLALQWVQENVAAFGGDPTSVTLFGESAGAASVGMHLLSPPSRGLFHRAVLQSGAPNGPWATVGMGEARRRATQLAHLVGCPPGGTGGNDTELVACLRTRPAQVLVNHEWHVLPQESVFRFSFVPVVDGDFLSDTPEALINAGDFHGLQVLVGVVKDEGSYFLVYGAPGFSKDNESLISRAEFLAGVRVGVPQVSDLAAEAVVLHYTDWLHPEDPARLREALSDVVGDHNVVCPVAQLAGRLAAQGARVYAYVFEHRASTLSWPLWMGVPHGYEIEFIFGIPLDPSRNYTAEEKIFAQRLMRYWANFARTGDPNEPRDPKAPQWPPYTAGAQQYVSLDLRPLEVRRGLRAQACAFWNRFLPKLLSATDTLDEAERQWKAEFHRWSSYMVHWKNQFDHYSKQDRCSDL

| Structure (SMILES) | Potency | activity change, negative = inhibition |
| --- | --- | --- |
| CCOC(=O)COc1cc(-c2nn(C)c(OC(F)F)c2Cl)c(F)cc1Cl | inactive | – |
| COP(=O)(OC)O/C(=C/Cl)c1cc(Cl)c(Cl)cc1Cl | inactive | – |
| C=CC[C@]1(O)CC[C@H]2[C@@H]3CCC4=CC(=O)CCC4=C3C=C[C@@]21C | inactive | – |
| O=C(O)c1ccccc1C(=O)Nc1cccc2ccccc12 | inactive | – |
| CC1(C)CCC(Cc2ccc(Cl)cc2)C1(O)Cn1cncn1 (stereo unspecified) | inactive | – |
| CO[C@@H]1[C@H](OC(=O)NC(=O)CCl)CC[C@]2(CO2)[C@H]1[C@@]1(C)O[C@@H]1CC=C(C)C | – | -0.551% [at 23.6 µM] |
| COC(=O)c1cncn1C(C)c1ccccc1 (stereo unspecified) | inactive | – |
| Cc1cc(=O)[nH]o1 | inactive | – |
| COC1=CC(=O)O[C@@H](CCc2ccccc2)C1 | inactive | – |
| Cn1cc[n+](C)c1 (tested in a mixture with another compound) | inactive | – |
| N#Cc1cc(I)c(O)c(I)c1 | inactive | – |

Each compound was assayed against Cytochrome P450 2D6 (Homo sapiens) (UniProt P10635) (assay: Cytochrome P450 Family 2 Subfamily D Member 6 (CYP2D6) small molecule antagonists: luciferase reporter qHTS assay (AID 1671196; also: nearly all actives have a fitted effect of over 50% in size; also: potency is read from the fitted curve at half-maximal effect)). Details: P450-Glo CYP2D6 enzyme assay, luciferin luminescence, 1 h; series mostly up to 115 µM.
Summary of the method: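 CYP2D6 enzyme–substrate mix was held with compound for 10 min at room temperature, then NADPH regeneration solution was added and the reaction ran 1 h at room temperature. Luciferin product was detected by luminescence after 20 min with detection reagent.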

Sequence of Cytochrome P450 2D6 (Homo sapiens) (P10635 whole entry, looked up): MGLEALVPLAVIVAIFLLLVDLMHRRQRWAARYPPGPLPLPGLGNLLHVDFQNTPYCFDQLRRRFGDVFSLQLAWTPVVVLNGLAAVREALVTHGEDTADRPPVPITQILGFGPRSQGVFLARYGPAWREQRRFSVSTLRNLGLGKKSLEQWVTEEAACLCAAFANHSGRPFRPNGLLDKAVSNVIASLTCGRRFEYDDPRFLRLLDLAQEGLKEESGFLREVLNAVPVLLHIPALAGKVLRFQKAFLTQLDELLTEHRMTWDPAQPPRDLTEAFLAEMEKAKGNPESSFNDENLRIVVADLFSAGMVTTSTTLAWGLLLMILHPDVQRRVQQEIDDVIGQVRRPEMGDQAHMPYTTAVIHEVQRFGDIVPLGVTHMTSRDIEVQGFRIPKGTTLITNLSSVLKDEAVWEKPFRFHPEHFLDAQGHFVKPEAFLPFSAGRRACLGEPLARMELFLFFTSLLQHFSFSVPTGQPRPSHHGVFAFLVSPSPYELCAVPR

| Structure (SMILES) | Potency | activity change, negative = inhibition |
| --- | --- | --- |
| C[C@]12CC[C@H]3[C@@H](CCC4=CC(=O)CC[C@@H]43)[C@@H]1CC[C@@H]2OC(=O)CCC1CCCCC1 | inactive | – |
| C=CC(C)=O | inactive | – |
| Clc1cc(C(Cl)(Cl)Cl)cnc1Cl | inactive | – |
| C/C=C/C=O | inactive | – |
| Cc1c(F)c(F)c(COC(=O)C2C(/C=C(\Cl)C(F)(F)F)C2(C)C)c(F)c1F (stereo unspecified) | inactive | – |
| Nc1nc(N)nc(N)n1 | inactive | – |
| O=C(CBr)OCc1ccccc1 | inactive | – |
| O=S(=O)(O)C(F)(F)C(F)(F)C(F)(F)C(F)(F)F | 59.8 µM (active) | – |
| Cc1ccc(N)cc1C | 5.07 µM (active) | – |
| CC[C@H]1C[C@H]2[C@@H]3CCC4=CC(=O)CC[C@@H]4[C@H]3CC[C@]2(C)[C@H]1O | inactive | – |
| O=Cc1ccc2c(c1)OCO2 | inactive | – |
| COC(=O)C(Br)CBr (stereo unspecified) | inactive | – |
| CC1C(=O)C[C@]2(C(C)C)C[C@H]12 (stereo partly specified) | 34.5 µM (active) | – |
| Brc1ccccc1 | inactive | – |
| CO/N=C(/C(=O)OC)c1ccccc1COc1ccccc1C | inactive | – |
| CC(C)(Cl)[N+](=O)[O-] | inactive | – |
| CC(C)O.CC(C)O.OCCN(CCO)CCO.OCCN(CCO)CCO.[Ti] | inactive | – |
| ClP(Cl)(Cl)(Cl)Cl | inactive | – |
| CC(=O)NC1CCSC1=O (stereo unspecified) | inactive | – |
| COP(=O)(OC)O/C(=C/Cl)c1cc(Cl)c(Cl)cc1Cl | 33.5 µM (active) | – |
| O=C(O)c1ccccc1C(=O)Nc1cccc2ccccc12 | 31.7 µM (active) | – |
| CC1(C)CCC(Cc2ccc(Cl)cc2)C1(O)Cn1cncn1 (stereo unspecified) | 35.6 µM (active) | – |
| CO[C@@H]1[C@H](OC(=O)NC(=O)CCl)CC[C@]2(CO2)[C@H]1[C@@]1(C)O[C@@H]1CC=C(C)C | – | -6.64% [at 23.6 µM] |
| COC(=O)c1cncn1C(C)c1ccccc1 (stereo unspecified) | 8.71 µM (active) | – |
| Cc1cc(=O)[nH]o1 | inactive | – |
| COC1=CC(=O)O[C@@H](CCc2ccccc2)C1 | inactive | – |
| Cn1cc[n+](C)c1 (tested in a mixture with another compound) | inactive | – |
| N#Cc1cc(I)c(O)c(I)c1 | inactive | – |

These compounds were tested against Cytochrome P450 2C19 (Homo sapiens) (UniProt P33261) (assay: Cytochrome P450 Family 2 Subfamily C Member 19 (CYP2C19) small molecule antagonists: luciferase reporter qHTS assay (AID 1671197; also: nearly all actives have a fitted effect of over 65% in size; also: potency is read from the fitted curve at half-maximal effect)). Details: P450-Glo CYP2C19 enzyme, luciferin luminescence, 1 h; series mostly up to 115 µM.
Summary of the method: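 P450-Glo CYP2C19 screening system; proluciferin substrate; DMSO compound stocks; 10 min RT preincubation; NADPH regeneration, 1 h at 37C; luciferin detection reagent, 20 min RT; luminescence as RLU.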

Sequence of Cytochrome P450 2C19 (Homo sapiens) (P33261 whole entry, looked up): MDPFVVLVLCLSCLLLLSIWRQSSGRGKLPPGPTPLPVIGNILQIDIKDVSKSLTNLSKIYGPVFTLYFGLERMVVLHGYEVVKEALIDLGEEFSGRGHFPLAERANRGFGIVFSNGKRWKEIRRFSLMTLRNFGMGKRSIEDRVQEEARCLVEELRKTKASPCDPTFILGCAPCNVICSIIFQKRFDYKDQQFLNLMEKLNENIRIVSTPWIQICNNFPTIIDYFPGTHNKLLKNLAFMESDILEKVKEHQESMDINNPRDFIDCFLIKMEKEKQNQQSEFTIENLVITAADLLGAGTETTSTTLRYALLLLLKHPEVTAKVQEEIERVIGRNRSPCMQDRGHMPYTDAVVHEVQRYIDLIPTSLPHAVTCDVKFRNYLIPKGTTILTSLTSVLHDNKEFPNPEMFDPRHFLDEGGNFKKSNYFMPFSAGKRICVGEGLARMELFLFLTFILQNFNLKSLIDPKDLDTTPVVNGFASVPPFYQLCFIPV

| Structure (SMILES) | Potency |
| --- | --- |
| CCCCNP(N)(N)=S | 50.2 µM (active) |
| c1cc2ccc3cccc4ccc(c1)c2c34 | 16.7 µM (active) |
| C/C=C/C=O | 34 µM (active) |
| CC1(C)[C@H](C=C(Cl)Cl)[C@@H]1C(=O)O[C@@H](C#N)c1cccc(Oc2ccccc2)c1 | 7.96 µM (active) |
| CCOS(C)(=O)=O | inactive |
| C=COC(C)=O | inactive |
| CC1C(=O)C[C@]2(C(C)C)C[C@H]12 (stereo partly specified) | 34.5 µM (active) |
| CC(C)(Cl)[N+](=O)[O-] | 89.8 µM (active) |
| CCOP(=S)(OCC)Oc1nc(Cl)c(Cl)cc1Cl | 2.25 µM (active) and 5.03 µM (active) |
| CCOC(=O)COc1cc(-c2nn(C)c(OC(F)F)c2Cl)c(F)cc1Cl | 31.7 µM (active) |
| C=CC[C@]1(O)CC[C@H]2[C@@H]3CCC4=CC(=O)CCC4=C3C=C[C@@]21C | 9.77 µM (active) |

The compounds below were run against Cytochrome P450 2C9 (Homo sapiens) (UniProt P11712) (assay: Cytochrome P450 Family 2 Subfamily C Member 9 (CYP2C9) small molecule antagonists: luciferase reporter qHTS assay (AID 1671198; also: nearly all actives have a fitted effect of over 50% in size; also: potency is read from the fitted curve at half-maximal effect)). Details: P450-Glo CYP2C9 enzyme assay, luciferin luminescence; series mostly up to 115 µM.
Summary of the method: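 Enzyme-substrate mix preincubated with compound 10 min at room temperature; reaction started with NADPH regeneration solution, 1 h 37C. Luminescent luciferin product read after 20 min detection reagent.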

Sequence of Cytochrome P450 2C9 (Homo sapiens) (P11712 whole entry, looked up): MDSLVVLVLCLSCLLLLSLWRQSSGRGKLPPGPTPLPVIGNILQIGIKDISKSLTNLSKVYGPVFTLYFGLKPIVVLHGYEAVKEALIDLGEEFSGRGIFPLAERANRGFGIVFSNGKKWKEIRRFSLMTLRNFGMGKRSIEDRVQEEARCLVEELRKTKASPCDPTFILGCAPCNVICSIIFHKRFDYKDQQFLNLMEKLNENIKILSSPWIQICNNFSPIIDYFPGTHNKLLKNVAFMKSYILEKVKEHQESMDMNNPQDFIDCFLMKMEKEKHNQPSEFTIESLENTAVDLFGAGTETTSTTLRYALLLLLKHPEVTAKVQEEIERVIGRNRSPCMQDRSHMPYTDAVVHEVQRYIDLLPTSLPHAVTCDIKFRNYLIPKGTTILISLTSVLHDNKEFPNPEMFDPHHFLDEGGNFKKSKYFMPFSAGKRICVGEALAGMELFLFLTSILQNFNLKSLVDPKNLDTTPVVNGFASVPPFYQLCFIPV

| Structure (SMILES) | Potency |
| --- | --- |
| C[C@]12CC[C@H]3[C@@H](CCC4=CC(=O)CC[C@@H]43)[C@@H]1CC[C@@H]2OC(=O)CCC1CCCCC1 | 17.4 µM (active) |
| CCCCNP(N)(N)=S | 35.6 µM (active) |
| c1cc2ccc3cccc4ccc(c1)c2c34 | 74.4 µM (active) |
| C=CC(C)=O | inactive |
| CC1(C)[C@H](C=C(Cl)Cl)[C@@H]1C(=O)O[C@@H](C#N)c1cccc(Oc2ccccc2)c1 | 3.56 µM (active) |
| Cc1c(F)c(F)c(COC(=O)C2C(/C=C(\Cl)C(F)(F)F)C2(C)C)c(F)c1F (stereo unspecified) | 22.4 µM (active) |
| Nc1nc(N)nc(N)n1 | inactive |
| CCOS(C)(=O)=O | inactive |
| O=C(CBr)OCc1ccccc1 | 35.6 µM (active) |
| O=S(=O)(O)C(F)(F)C(F)(F)C(F)(F)C(F)(F)F | 17.9 µM (active) |
| COC(=O)C(Br)CBr (stereo unspecified) | inactive |
| C=COC(C)=O | inactive |
| Brc1ccccc1 | inactive |
| CO/N=C(/C(=O)OC)c1ccccc1COc1ccccc1C | 28.3 µM (active) |
| CCOP(=S)(OCC)Oc1nc(Cl)c(Cl)cc1Cl | 7.99 µM (active) and 10 µM (active) |
| ClP(Cl)(Cl)(Cl)Cl | inactive |
| CCOC(=O)COc1cc(-c2nn(C)c(OC(F)F)c2Cl)c(F)cc1Cl | 6.33 µM (active) |
| COP(=O)(OC)O/C(=C/Cl)c1cc(Cl)c(Cl)cc1Cl | 23.7 µM (active) |
| C=CC[C@]1(O)CC[C@H]2[C@@H]3CCC4=CC(=O)CCC4=C3C=C[C@@]21C | 11 µM (active) |
| O=C(O)c1ccccc1C(=O)Nc1cccc2ccccc12 | 17.8 µM (active) |
| CC1(C)CCC(Cc2ccc(Cl)cc2)C1(O)Cn1cncn1 (stereo unspecified) | 0.178 µM (active) |
| COC(=O)c1cncn1C(C)c1ccccc1 (stereo unspecified) | 27.5 µM (active) |
| Cc1cc(=O)[nH]o1 | 110 µM (active) |
| COC1=CC(=O)O[C@@H](CCc2ccccc2)C1 | 33 µM (active) |
| Cn1cc[n+](C)c1 (tested in a mixture with another compound) | inactive |
| N#Cc1cc(I)c(O)c(I)c1 | 22.4 µM (active) |
